Counter-ions that a name gives are not always drawn. ± gives the standard deviation of the averaged measurements. The full ranking holds about 1,300 compounds; the median of “normalised cell viability” is about 1, and the lowest 2% start at about 0.15. Only a selection was taken, and the lowest values are over-represented in it overall.
Test system: V-C8 + BRCA2 (BRCA2-proficient hamster cells)
Test: normalised cell viability (fraction of plate median); higher = more viable cells (less toxic)
Conditions: 5 µM
Method in brief: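 Library drugs, held as 10 mM stocks in DMSO, were diluted to 5 μM in 100 μl medium and added to 96-well plates of V-C8 hamster cells, either lacking BRCA2 or with BRCA2 restored, 24 h after seeding. Plates ran for 3 days (screen 1) or 6 days (screen 2), alongside solvent-only wells. Viability came from a resazurin readout, median-plate normalised, as the mean of triplicate wells.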

Structure (SMILES) | normalised cell viability (treatment time: 3 days) | normalised cell viability (treatment time: 6 days)
O=C(OCCOCCO)c1ccccc1Nc1cccc(C(F)(F)F)c1 [Etofenamate] | 0.988 ± 0.045 | 0.987 ± 0.061
NC12CC3CC(CC(C3)C1)C2 [Adamantamine fumarate] | 0.885 ± 0.035 | 0.95 ± 0.053
O=C(O)c1ccccc1OP(=O)(O)O [Fosfosal] | 0.966 ± 0.055 | 1.06 ± 0.1
CC(C)NC(=N)NC(=N)Nc1ccc(Cl)cc1 [Proguanil hydrochloride] | 0.211 ± 0.013 | 0.203 ± 0.015
CCC1NC(=O)c2cc(S(N)(=O)=O)c(Cl)cc2N1 (stereo not drawn) [Quinethazone] | 0.989 ± 0.058 | 0.989 ± 0.073
CCN(CCO)CCCC(C)Nc1ccnc2cc(Cl)ccc12 (stereo not drawn) [Hydroxychloroquine sulfate] | 0.606 ± 0.024 | 0.666 ± 0.032
Clc1ccc(C(c2ccccc2Cl)C(Cl)Cl)cc1 (stereo not drawn) [Mitotane] | 1.02 ± 0.035 | 1.01 ± 0.076
CN(C)CCN(Cc1cccs1)c1ccccn1 [Methapyrilene hydrochloride] | 1.12 ± 0.021 | 1.04 ± 0.042
CCOC(=O)[C@H](CCc1ccccc1)N[C@H]1CCc2ccccc2N(CC(=O)O)C1=O [Benazepril HCl] | 1.03 ± 0.018 | 1.07 ± 0.029
C[C@H]1O[C@H](O[C@H]2[C@H](O)[C@@H](O)[C@@H](O[C@H]3[C@H](O)[C@@H](O)C(O)O[C@@H]3CO)O[C@@H]2CO)[C@H](O)[C@@H](O)[C@@H]1N[C@H]1C=C(CO)[C@@H](O)[C@H](O)[C@H]1O (stereo partly drawn) [Acarbose] | 0.928 ± 0.072 | 1.03 ± 0.056
O=C1c2cccc(O)c2C(=O)c2c(O)cccc21 [1,8-Dihydroxyanthraquinone] | 0.853 ± 0.051 | 0.914 ± 0.076
CC(=O)Nc1c(I)c(NC(C)=O)c(I)c(C(=O)O)c1I [Diatrizoic acid dihydrate] | 0.996 ± 0.035 | 1.05 ± 0.077
NCC[C@H](O)C(=O)N[C@@H]1C[C@H](N)[C@@H](O[C@H]2O[C@H](CN)[C@@H](O)[C@H](O)[C@H]2O)[C@H](O)[C@H]1O[C@H]1O[C@H](CO)[C@@H](O)[C@H](N)[C@H]1O [Amikacin hydrate] | 0.584 ± 0.023 | 0.699 ± 0.089
CC(C)COCC(CN(Cc1ccccc1)c1ccccc1)N1CCCC1 (stereo not drawn) [Bepridil hydrochloride] | 0.938 ± 0.069 | 0.828 ± 0.035
CN1CCCN=C1/C=C/c1cccs1 [Pyrantel tartrate] | 1.04 ± 0.05 | 1.03 ± 0.026
CCOC(=O)[N-]c1c[n+](N2CCOCC2)no1 [Molsidomine] | 1.04 ± 0.05 | 1.1 ± 0.028
CCCC1O[C@@H]2C[C@H]3[C@@H]4CCC5=CC(=O)C=C[C@]5(C)[C@H]4[C@@H](O)C[C@]3(C)[C@]2(C(=O)CO)O1 (stereo partly drawn) [Budesonide] | 0.9516 ± 0.0071 | 0.936 ± 0.024
CCN(CC)CCCC(C)Nc1ccnc2cc(Cl)ccc12 (stereo not drawn) [Chloroquine diphosphate] | 0.852 ± 0.023 | 0.938 ± 0.082
Nc1ccc(C(=O)NCC(=O)O)cc1 [Aminohippuric acid] | 1.04 ± 0.027 | 1.11 ± 0.076
NCCc1c[nH]cn1 [Histamine dihydrochloride] | 0.994 ± 0.016 | 0.991 ± 0.064
CCCCCCCCCCCCCCCC[N+](C)(C)CCN(Cc1ccc(OC)cc1)c1ncccn1 [Thonzonium bromide] | 0.787 ± 0.094 | 0.74 ± 0.19
CN(N=O)C(=O)N[C@@H](C=O)[C@@H](O)[C@H](O)[C@H](O)CO [Streptozotocin] | 1.07 ± 0.073 | 1.06 ± 0.053
O=C1c2c(O)cccc2Cc2cccc(O)c21 [Anthralin] | 0.979 ± 0.036 | 0.978 ± 0.018

Structure (SMILES) | normalised cell viability (treatment time: 3 days) | normalised cell viability (treatment time: 6 days)
CN1CCN(CCCN2c3ccccc3Sc3ccc(S(=O)(=O)N(C)C)cc32)CC1 [Thioproperazine dimesylate] | 0.884 ± 0.11 | 0.834 ± 0.039
CCOCCn1c(N2CCCN(C)CC2)nc2ccccc21 [Emedastine] | 1.07 ± 0.11 | 1.06 ± 0.032
CC(C)NCC(O)c1cc(O)cc(O)c1 (stereo not drawn) [Metaproterenol sulfate, orciprenaline sulfate] | 1.03 ± 0.023 | 1.04 ± 0.02
O=C(CCCN1CCN(c2ccccn2)CC1)c1ccc(F)cc1 [Azaperone] | 1.1 ± 0.34 | 0.902 ± 0.052
O=C(CCCCCCC(=O)Nc1ccccc1)NO [Vorinostat] | 0.132 ± 0.0091 | 0.17 ± 0.021
CC(=O)[C@H]1CC[C@H]2[C@@H]3CC=C4C[C@@H](O)CC[C@]4(C)[C@H]3CC[C@]12C [Pregnenolone] | 1 ± 0.067 | 1.07 ± 0.12
CC[N+](C)(C)Cc1ccccc1Br [Bretylium tosylate] | 0.9932 ± 0.0068 | 0.977 ± 0.013
CCCOc1ccc2[nH]c(NC(=O)OC)nc2c1 [Oxibendazol] | 0.18 ± 0.0021 | 0.194 ± 0.0035
CC(=O)OCC(=O)[C@@]1(O)[C@H](C)C[C@H]2[C@@H]3CCC4=CC(=O)C=C[C@]4(C)[C@@]3(F)[C@@H](O)C[C@@]21C [Dexamethasone acetate] | 1.08 ± 0.057 | 1.02 ± 0.056
COC(=O)Nc1nc2cc(Sc3ccccc3)ccc2[nH]1 [Fenbendazole] | 0.183 ± 0.0078 | 0.179 ± 0.017
CC[C@@H](CO)NCCN[C@@H](CC)CO [Ethambutol dihydrochloride] | 1.05 ± 0.058 | 1 ± 0.011
N=C(N)NC(=N)NCCc1ccccc1 [Phenformin hydrochloride] | 1.01 ± 0.029 | 0.9752 ± 0.0082
CN(C)CCC[C@@]1(c2ccc(F)cc2)OCc2cc(C#N)ccc21 [Escitalopram] | 1.1 ± 0.041 | 1.01 ± 0.067
NC(=O)c1cnccn1 [Pyrazinamide] | 1.14 ± 0.039 | 1.02 ± 0.043
CC(C)(C)NCC(O)c1cc(O)cc(O)c1 (stereo not drawn) [Terbutaline hemisulfate] | 0.45 ± 0.037 | 0.5206 ± 0.0045
C=C1/C(=C\C=C2/CCC[C@]3(C)[C@@H]([C@H](C)CCCC(C)C)CC[C@@H]23)C[C@@H](O)C[C@@H]1O [Alfacalcidol] | 0.751 ± 0.062 | 0.719 ± 0.094
CC(C)NCC(O)c1ccc(O)c(O)c1 (single isomer, unassigned; (+)) [(+)-Isoproterenol (+)-bitartrate salt] | 1 ± 0.048 | 1.05 ± 0.07
C=C(NC(=O)C(=C)NC(=O)c1csc(C2=N[C@@H]3c4csc(n4)[C@H]4NC(=O)c5csc(n5)[C@H]([C@](C)(O)[C@@H](C)O)NC(=O)[C@H]5CSC(=N5)/C(=C/C)NC(=O)[C@H]([C@@H](C)O)NC(=O)c5csc(n5)[C@]3(CC2)NC(=O)[C@H](C)NC(=O)C(=C)NC(=O)[C@H](C)NC(=O)[C@H]([C@@H](C)CC)N[C@@H]2C=Cc3c([C@H](C)O)cc(nc3[C@H]2O)C(=O)O[C@@H]4C)n1)C(N)=O [Thiostrepton] | 0.135 ± 0.0082 | 0.126 ± 0.013
CC(C)(C)NCC(O)COc1cccc2c1CCC(=O)N2 (stereo not drawn) [Carteolol hydrochloride] | 1.06 ± 0.052 | 1.06 ± 0.044
COc1ccc2[nH]cc(CCNC(C)=O)c2c1 [Melatonin] | 1.22 ± 0.097 | 0.928 ± 0.048
O=C1c2c(O)ccc(O)c2C(=O)c2c(NCCNCCO)ccc(NCCNCCO)c21 [Mitoxantrone dihydrochloride] | 0.123 ± 0.0098 | 0.124 ± 0.0098
CN(C)CCC=C1c2ccccc2C=Cc2ccccc21 [Cyclobenzaprine hydrochloride] | 1.06 ± 0.062 | 1.08 ± 0.034
Cc1onc(-c2ccccc2)c1C(=O)N[C@@H]1C(=O)N2[C@@H]1SC(C)(C)[C@@H]2C(=O)O [Oxacillin sodium] | 1.04 ± 0.042 | 0.989 ± 0.025

Structure (SMILES) | normalised cell viability (treatment time: 3 days) | normalised cell viability (treatment time: 6 days)
CCCCCCCCNC(C)C(O)c1ccc(SC(C)C)cc1 (stereo not drawn) [Suloctidil] | 0.653 ± 0.045 | 0.743 ± 0.068
COc1ccc(C2CNC(=O)C2)cc1OC1CCCC1 (stereo not drawn) [Rolipram] | 0.985 ± 0.037 | 1.15 ± 0.22
CCCCCNC(=N)N/N=C/c1c[nH]c2ccc(OC)cc12 [Tegaserod maleate] | 0.1362 ± 0.0013 | 0.155 ± 0.022
CO/N=C(\C(=O)N[C@@H]1C(=O)N2C(C(=O)O)=C(C[N+]3(C)CCCC3)CS[C@H]12)c1csc(N)n1 [Cefepime hydrochloride] | 0.933 ± 0.092 | 0.888 ± 0.098
O=C(NCC1CCCCN1)c1cc(OCC(F)(F)F)ccc1OCC(F)(F)F (stereo not drawn) [Flecainide acetate] | 1.12 ± 0.066 | 1.02 ± 0.12
CC(C)c1c(C(=O)Nc2ccccc2)c(-c2ccccc2)c(-c2ccc(F)cc2)n1CC[C@@H](O)C[C@@H](O)CC(=O)O [Atorvastatin] | 0.701 ± 0.01 | 0.743 ± 0.017
CC(=O)OC[C@H]1O[C@@H]([S-])[C@H](OC(C)=O)[C@@H](OC(C)=O)[C@@H]1OC(C)=O.CCP(CC)CC.[Au+] [Auranofin] | 0.126 ± 0.0085 | 0.128 ± 0.012
O=C1NCC2(CCN(CCc3ccccc3)CC2)O1 [Fenspiride hydrochloride] | 1.03 ± 0.051 | 1.06 ± 0.068
CC(C)[C@H]1CC[C@H](C(=O)N[C@H](Cc2ccccc2)C(=O)O)CC1 [Nateglinide] | 1.04 ± 0.051 | 1.04 ± 0.091
CC1(C)S[C@@H]2[C@H](NC(=O)[C@H](C(=O)O)c3ccsc3)C(=O)N2[C@H]1C(=O)O [Ticarcillin sodium] | 1.02 ± 0.021 | 1.04 ± 0.097
CS(=O)(=O)c1ccc(C2=C(c3ccccc3)C(=O)OC2)cc1 [Rofecoxib] | 1 ± 0.039 | 1.02 ± 0.06
CO[C@@]1(NC(=O)CSCC#N)C(=O)N2C(C(=O)O)=C(CSc3nnnn3C)CS[C@@H]21 [Cefmetazole sodium salt] | 0.959 ± 0.029 | 0.98 ± 0.072
Nc1ccc(/N=N/c2ccccc2)c(N)n1 [Phenazopyridine hydrochloride] | 1.02 ± 0.039 | 1.04 ± 0.035
CCCCCN(CCCCC)C(=O)C(CCC(=O)O)NC(=O)c1ccc(Cl)c(Cl)c1 (stereo not drawn) [Lorglumide sodium salt] | 1 ± 0.032 | 1.04 ± 0.015
CC(=O)Nc1ccc(CC(=O)O)cc1 [Actarit] | 1.038 ± 0.0059 | 1.07 ± 0.12
O=C(O)CCC(=O)Nc1ccc(S(=O)(=O)Nc2nccs2)cc1 [Succinylsulfathiazole] | 0.979 ± 0.083 | 1.04 ± 0.04
CCCN[C@H]1CCc2nc(N)sc2C1 [Pramipexole] | 0.9625 ± 0.0076 | 0.987 ± 0.022
O=C(CCCN1CC=C(n2c(=O)[nH]c3ccccc32)CC1)c1ccc(F)cc1 [Droperidol] | 1.05 ± 0.013 | 1.07 ± 0.015
O=C(O)CCc1nc(-c2ccccc2)c(-c2ccccc2)o1 [Oxaprozin] | 1.06 ± 0.11 | 1.12 ± 0.078
O=C(Nc1cccc2c(=O)cc(-c3nnn[nH]3)oc12)c1ccc(OCCCCc2ccccc2)cc1 [Pranlukast] | 1.06 ± 0.05 | 1.08 ± 0.049
O=C(CCCCC(=O)Nc1c(I)cc(I)c(C(=O)O)c1I)Nc1c(I)cc(I)c(C(=O)O)c1I [Iodipamide] | 1.07 ± 0.05 | 1.02 ± 0.06
CCN1CCCC1CNC(=O)c1cc(S(=O)(=O)CC)c(N)cc1OC (stereo not drawn) [Amisulpride] | 0.974 ± 0.017 | 0.991 ± 0.058
COC(=O)Nc1nc2cc(C(=O)c3cccs3)ccc2[nH]1 [Nocodazole] | 0.143 ± 0.0097 | 0.132 ± 0.01

— the supplement of paper PMC6609913
